ELG1 DNA repair = inhibitors of ELG1-dependent DNA repair in HEK293T cells; HEK293T ELG1-luciferase reporter, luminescence, 16 h; DNA damage induced by 5-fluorouridine; 2.3% of 330,000 active; Potency, µM (doses to about 46.1 µM), for the others: top-dose activity change, negative = inhibition, hits mostly inhibitors; AID 504467; also: % is scaled to controls: 0 for no effect and ±100 for the full control effect; nearly all actives have a fitted effect of over 55% in size
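Quantitative HTS, concentration-response format. 2,000 cells/well co-treated with 5-fluorouridine and compound, 16 hr in 5% CO2 at 37 °C; ONE-Glo luminescence read after 30 min.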
SW480 rerep = inducers of DNA re-replication in SW480 colon cancer cells; SW480 DNA re-replication, Hoechst DNA content imaging, 48 h; Potency, µM (highest dose often 46.1 µM), without a hit: at the highest dose re-replication activation, most hits filed as activators; AID 624297; 1.8% of 340,000 active; also: % of control where 0% means no effect; nearly all actives have a fitted effect of over 55% in size
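Treated cells incubate 48 hr (37 C, 5% CO2), are stained 40 min with Hoechst, and nuclear fluorescence is enumerated; a rise in nuclei with high DNA signal marks re-replication.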
ELG1 genotoxic = induces genotoxicity in HEK293T cells with luciferase-tagged ELG1; HEK293T ELG1-luciferase reporter, luminescence, 16 h; Potency, µM (doses to about 46 µM), for inactives: at the top dose activity change, positive = activation, usual class: activators; 1.3% of 330,000 active; AID 504466; also: % of control where 0% means no effect; nearly all actives have a fitted effect of over 60% in size
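After overnight (16 hr) compound treatment at 37 °C, ELG1-luciferase HEK293T cells were lysed with ONE-Glo; luminescence quantified 30 min later at room temperature.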
MCF10A rerep = induces DNA re-replication in MCF 10a normal breast cells | Potency, µM (top dose mostly 46.1 µM), for inactives: at the top dose activity, positive = re-replication, actives largely listed as activators | AID 624296 | MCF 10A DNA re-replication, Hoechst nuclear intensity, 48 h | 2.9% of 350,000 active; also: % of control where 0% means no effect; nearly all actives have a fitted effect of over 50% in size
p53 reactivator = mutant p53 re-activation in reporter cells | H1299 p53-A138V BP100-luciferase reporter, luminescence, 24 h | Potency, µM (titrated, usually from 92.2 µM), inactives show at the highest dose activity change, positive = activation, most hits filed as activators | 0.063% of 320,000 active | AID 504706; also: % of control where 0% means no effect; nearly all actives have a fitted effect of over 45% in size
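H1299 (p53-null), stable ts p53-A138V + BP100-Luc; 1000 cells/well, Opti-MEM/10% FBS; cpd 4 pt, 1:5; 24 h, 37 deg C, 5% CO2; detection reagent 10 min RT; luminescence.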
A-T KAP1 phos = candidate therapy for ataxia-telangiectasia | F2112 A-T fibroblasts, KAP-1 phosphorylation AlphaLISA; neocarzinostatin DNA damage 30 min before lysis | Potency, µM (top dose mostly 57.5 µM), inactives show top-dose activation, usual class: activators | 0.19% of 320,000 active; also: % of control where 0% means no effect; nearly all actives have a fitted effect of over 45% in size
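hTERT-immortalized A-T patient fibroblasts (F2112), 500 cells/well in OPTI-MEM, 1% FBS, got compounds for 60 min, then NCS for 30 min at 37C. Lysates were then assayed for phospho-KAP-1 by AlphaLISA (anti-pKAP1 donor, anti-KAP1 acceptor beads), 6 hr at 25C.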
* hit, by the source's call; ? = inconclusive; . = no result shown; [ ] = dose if it differs, or a comment. The list is not random: actives were taken first. Their share in the collection is about 7.1%. Calls follow the shape of the dose curve; as a rule, active = well fitted curve in the direction sought with a large enough effect; inconclusive = small, poorly fitted or top-dose-only effect, or another doubt; inactive = no such curve, though single readings can be large; an effect the other way counts as inactive or inconclusive. Potency is read from the fitted curve at half-maximal effect.

SMILES	ELG1 DNA repair	SW480 rerep	ELG1 genotoxic	MCF10A rerep	p53 reactivator	A-T KAP1 phos
CNS(=O)(=O)c1ccc(NC(=O)c2cnn3c(C(F)F)cc(-c4ccccc4)nc23)cc1	?	-4.7%	26.7%	-0.7%	-7.5%	1.6%
COc1ccc(/C=C2/CCc3ccccc3C2=O)cc1OC	?	-0.4%	?	13.6%	?	-2.0%
CCc1ccc(-c2csc3[n+]2CCN3C(C)=O)cc1	?	2.31µM*	-2.6%	?	-6.4%	-5.1%
COc1cc(/C=N/NC(=O)c2cc(C34CC5CC(CC(C5)C3)C4)[nH]n2)ccc1O	0.1%	-0.3%	?	1.3µM*	-13.9%	-1.7%
C=C(C)COc1ccc(-c2ncnc(C(F)(F)F)c2-c2ccc(OC)cc2)c(O)c1	?	?	-4.0%	?	7.9%	-5.0%
CC1=CC(C)(C)Nc2ccc(OC(=O)CN3C(=O)CCC3=O)cc21	?	4.11µM*	11.9%	-1.5%	-29.5%	-0.1%
CCOC(=O)C1CCN(Cc2ccccn2)CC1	1.2%	.	-0.6%	.	.	4.0%
O=C(COC(=O)c1cc(-c2ccccc2)nc2ccccc12)Nc1ccc2c(c1)OCO2	-3.6%	11.4%	0.7%	5.17µM*	-0.8%	5.2%
CCN(CC)c1ccc(/C=C2/SC(=O)N(C(C)C)C2=O)o1	?	5.17µM*	-13.2%	?	-18.5%	-25.1%
COc1ccccc1N(C)S(=O)(=O)c1ccc(C(=O)NCCc2ccc(F)cc2)cc1	?	-4.0%	-30.0%	-2.4%	-5.0%	-1.1%
CCC(=O)NCCNc1nc2cc(C)cc(C)c2cc1C#N	?	0.2%	5.4%	-6.4%	-3.7%	-5.4%
CC1=C(/C=C/C(C)=C\C=C\C(C)=C\C=C\C=C(C)\C=C\C=C(C)\C=C\C2=C(C)C[C@@H](O)CC2(C)C)C(C)(C)C[C@H](O)C1	.	12.5%	.	?	.	.
Cc1ccc(NC(=O)NNC(=O)C2CC(c3cccs3)=NO2)cc1 (stereo unspecified)	-6.8%	10.2%	3.1%	-1.7%	4.6%	8.8%
Cc1sc2ncnc(N3CCC(C(=O)Nc4sc5c(c4C(N)=O)CCC(C)C5)CC3)c2c1C (stereo unspecified)	?	-15.9%	-0.9%	4.0%	-3.6%	-0.8%
O=C(Nc1ccccc1)N1N=C(c2ccc(F)cc2)CC1c1ccc(F)cc1 (stereo unspecified)	-16.5%	-55.0%	-3.2%	-37.6%	-6.6%	0.5%
O=C(NC(=O)N1CCN(c2cccc(Cl)c2)CC1)c1ccc(Cl)cc1	4.1%	-0.3%	4.0%	5.17µM*	-2.6%	-1.0%
COc1cccc(OC)c1C(=O)NC(=S)Nc1cc(-c2nc3ccccc3[nH]2)ccc1Cl	8.2µM*	7.3%	-1.2%	?	?	-3.6%
COc1ccc(CC(=O)Nc2nc(-c3ccc(OC)c(OC)c3)cs2)cc1OC	18.3µM*	1.4%	-28.5%	0.4%	-7.5%	-10.5%
Cc1nn(-c2ccccc2)c(C)c1-c1cc(C(=O)N/N=C/c2ccc(O)cc2)[nH]n1	?	22.5%	-6.3%	18.4µM*	-1.8%	6.3%
O=C(COC(=O)c1cc(-c2ccc(F)cc2)nc2ccccc12)NCC1CCCO1 (stereo unspecified)	-0.2%	-9.3%	-2.2%	-2.2%	2.4%	5.5%
CC(=O)c1ccc(OCCCC(=O)Nc2ccc(Cl)c(S(=O)(=O)N3CCOCC3)c2)cc1	.	4.1%	.	17.2%	.	.
CC(O)CNc1nc2sc3c(c2c(=O)n1CCc1ccccc1)CCCCC3 (stereo unspecified)	-29.4%	?	2.8%	?	?	2.0%
COc1ccccc1/C=N/NC(=O)CSc1ccc2ccccc2n1	0.4%	?	1.2%	16.4µM*	8.7%	15.9%
CCOc1ccc(C(=O)Nc2cccc3ncccc23)cc1Br	-19.3%	63.6%	0.2%	0.581µM*	-5.7%	4.2%
O=C(Nc1ccc2c(c1)OCO2)c1cnc(Cl)c(Cl)c1	?	-3.6%	16.9%	5.8%	?	-7.5%
SMILES	ELG1 DNA repair	SW480 rerep	ELG1 genotoxic	MCF10A rerep	p53 reactivator	A-T KAP1 phos
CCC(=O)N1CCN(c2ccc(NC(=O)c3ccc4c(c3)OCCO4)cc2)CC1	?	-0.8%	?	-0.1%	10.1%	-1.3%
COc1ccc(N2CCN(C(=O)CCc3nnc4ccc(N5CCOCC5)nn34)CC2)cc1	-5.7%	-7.2%	3.7%	0.2%	8.7%	1.0%
c1ccc2sc(-c3ccncc3)nc2c1	?	5.8%	?	-0.3%	14.4%	7.9%
Cn1c2ccccc2c2cc(C(=O)NNC(=O)CCl)sc21	?	?	-0.8%	20.6µM*	-15.2%	-1.2%
COc1ccc(CNC(=O)c2cc(-c3ccncc3)nc3c(C)cc(C)cc23)cc1OC	23.1µM*	-1.7%	-11.3%	?	9.8%	1.1%
Cc1ccc(-c2csc(NC(=O)COc3ccc(N(C)S(=O)(=O)c4ccc(C)cc4)cc3)n2)cc1	?	8.1%	-3.7%	4.5%	4.2%	-3.6%
Oc1ccc(Br)cc1-c1ccnn1-c1ccccc1	?	?	-0.2%	7.31µM*	-43.2%	-21.5%
CN1CCN(C(=O)CCN2C(=O)/C(=C/c3cccc(Br)c3)SC2=S)CC1	1.3%	?	-5.3%	14.6µM*	?	-14.1%
O=C(Nc1ccc2c(c1)OCO2)c1ccc(Br)s1	?	2.2%	1.84µM*	3.2%	?	5.1%
O=C(Nc1ccc2ccccc2n1)Nc1ccccc1F	?	11.4%	4.2%	-3.5%	9.7%	-0.7%
C#CCN1C(C)=CC(=O)[C@@H](O)[C@H]1c1ccccc1Br	.	-11.6%	.	-8.7%	.	.
CN(CC(=O)Nc1cccc(F)c1)C(=O)c1ccccc1CCc1ccccc1	?	0.9%	-2.4%	?	4.4%	7.2%
CCOC(=O)[C@H](CCc1ccccc1)N[C@@H](C)C(=O)N1[C@H](C(=O)O)C[C@H]2CCCC[C@@H]21	.	-6.4%	.	-0.7%	.	.
Cc1ccc(C(=O)Nc2ccc(N3CCN(C)CC3)cc2)cc1C	?	?	1.83µM*	12.7%	?	-5.4%
